Reference: the supplement of paper PMC11732987, “Enantioselective OTUD7B fragment discovery through chemoproteomics screening and high-throughput optimisation” (Communications Chemistry, 2025)

Experiments:
Assay in all cases: log2 ratio of Biotin-Ahx-Ub-VS probe labelling (fragment/DMSO); higher = less target engagement (more negative = stronger competition), active = hit call of the paper (q ≤ 0.05, log2 ratio ≤ -1)
Details in all cases: compound concentration: 200 uM; treatment time: 3 h
[1] = target: T1, ALG13 (UniProt Q9NP73)
T1 sequence (whole entry): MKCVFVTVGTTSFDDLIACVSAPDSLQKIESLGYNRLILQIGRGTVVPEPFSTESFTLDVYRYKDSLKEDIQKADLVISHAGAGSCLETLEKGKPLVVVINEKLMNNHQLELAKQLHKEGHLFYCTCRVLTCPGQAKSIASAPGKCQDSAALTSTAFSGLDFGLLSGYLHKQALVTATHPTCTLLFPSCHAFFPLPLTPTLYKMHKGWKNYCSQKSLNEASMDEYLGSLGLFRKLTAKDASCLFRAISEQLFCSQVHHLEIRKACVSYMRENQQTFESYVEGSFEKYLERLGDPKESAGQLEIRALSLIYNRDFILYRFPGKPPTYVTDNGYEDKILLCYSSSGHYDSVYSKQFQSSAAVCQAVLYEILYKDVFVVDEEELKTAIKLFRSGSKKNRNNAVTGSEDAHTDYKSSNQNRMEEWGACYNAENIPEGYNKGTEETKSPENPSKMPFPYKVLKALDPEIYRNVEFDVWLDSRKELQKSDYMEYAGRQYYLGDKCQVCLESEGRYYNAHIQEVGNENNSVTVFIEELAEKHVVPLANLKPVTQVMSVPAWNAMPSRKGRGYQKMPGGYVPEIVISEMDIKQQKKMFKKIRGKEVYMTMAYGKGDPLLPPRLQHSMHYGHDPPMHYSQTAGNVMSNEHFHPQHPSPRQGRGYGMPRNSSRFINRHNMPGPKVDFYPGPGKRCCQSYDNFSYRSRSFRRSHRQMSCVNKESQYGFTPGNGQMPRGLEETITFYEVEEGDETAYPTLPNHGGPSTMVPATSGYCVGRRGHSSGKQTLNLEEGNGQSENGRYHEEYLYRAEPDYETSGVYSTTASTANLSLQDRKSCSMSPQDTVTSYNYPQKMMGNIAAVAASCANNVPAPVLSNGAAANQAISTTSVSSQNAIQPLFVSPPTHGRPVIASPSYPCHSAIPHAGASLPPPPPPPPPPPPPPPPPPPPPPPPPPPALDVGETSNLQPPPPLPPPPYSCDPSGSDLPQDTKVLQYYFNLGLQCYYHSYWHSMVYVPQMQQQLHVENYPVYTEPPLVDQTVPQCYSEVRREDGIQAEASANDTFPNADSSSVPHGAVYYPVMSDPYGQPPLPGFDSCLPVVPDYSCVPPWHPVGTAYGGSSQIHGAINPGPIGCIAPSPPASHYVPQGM
Summary of the method: (§1)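 HEK293T lysate (495 µg per sample, in Tris/CHAPS/IGEPAL buffer with protease inhibitors) was exposed in triplicate for 3 h to fragment at 200 µM or to vehicle, then to Biotin-Ahx-Ub-VS at 0.5 µM final for 1 h. Labelled DUBs were enriched on NeutrAvidin, digested with LysC and trypsin, and analysed by diaPASEF LC-MS/MS. Spectronaut label-free quantities were normalised to the global median, and values are average log2 ratios of fragment over vehicle from an unpaired t-test. Only proteins with ≥2 unique peptides were used.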

[2] = target: ATXN3 (UniProt P54252)
Sequence of ATXN3 (P54252 whole entry): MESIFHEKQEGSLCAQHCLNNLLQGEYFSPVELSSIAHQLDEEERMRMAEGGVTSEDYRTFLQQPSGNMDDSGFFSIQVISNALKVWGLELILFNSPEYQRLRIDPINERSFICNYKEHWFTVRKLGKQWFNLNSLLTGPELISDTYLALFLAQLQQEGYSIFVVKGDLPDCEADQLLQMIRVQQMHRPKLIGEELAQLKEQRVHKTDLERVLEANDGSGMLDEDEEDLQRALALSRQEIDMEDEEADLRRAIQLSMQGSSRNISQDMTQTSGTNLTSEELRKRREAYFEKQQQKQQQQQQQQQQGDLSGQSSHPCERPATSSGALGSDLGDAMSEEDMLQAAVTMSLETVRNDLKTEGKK
Summary of the method: as §1

[3] = target: T2, BAP1 (UniProt Q92560)
T2 sequence (whole entry): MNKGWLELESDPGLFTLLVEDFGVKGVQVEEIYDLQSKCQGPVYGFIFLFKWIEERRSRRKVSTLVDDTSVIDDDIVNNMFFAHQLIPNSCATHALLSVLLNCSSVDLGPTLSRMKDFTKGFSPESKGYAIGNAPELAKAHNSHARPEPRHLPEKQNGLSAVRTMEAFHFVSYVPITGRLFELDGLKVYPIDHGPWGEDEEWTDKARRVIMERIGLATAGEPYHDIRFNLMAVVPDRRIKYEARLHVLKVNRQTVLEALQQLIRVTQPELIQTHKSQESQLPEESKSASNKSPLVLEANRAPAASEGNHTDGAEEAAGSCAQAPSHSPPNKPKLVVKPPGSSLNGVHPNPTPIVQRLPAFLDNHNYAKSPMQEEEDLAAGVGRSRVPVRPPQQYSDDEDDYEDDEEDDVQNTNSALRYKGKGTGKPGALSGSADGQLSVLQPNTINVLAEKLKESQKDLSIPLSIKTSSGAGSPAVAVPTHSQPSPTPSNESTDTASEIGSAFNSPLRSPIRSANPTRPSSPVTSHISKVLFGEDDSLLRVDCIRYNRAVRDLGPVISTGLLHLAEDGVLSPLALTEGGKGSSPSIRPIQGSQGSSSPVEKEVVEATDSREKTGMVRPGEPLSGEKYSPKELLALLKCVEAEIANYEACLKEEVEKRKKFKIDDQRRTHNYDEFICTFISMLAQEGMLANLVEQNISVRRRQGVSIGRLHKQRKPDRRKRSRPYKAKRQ
Summary of the method: as §1

[4] = target: EIF3F (UniProt O00303)
Sequence of EIF3F (O00303 whole entry): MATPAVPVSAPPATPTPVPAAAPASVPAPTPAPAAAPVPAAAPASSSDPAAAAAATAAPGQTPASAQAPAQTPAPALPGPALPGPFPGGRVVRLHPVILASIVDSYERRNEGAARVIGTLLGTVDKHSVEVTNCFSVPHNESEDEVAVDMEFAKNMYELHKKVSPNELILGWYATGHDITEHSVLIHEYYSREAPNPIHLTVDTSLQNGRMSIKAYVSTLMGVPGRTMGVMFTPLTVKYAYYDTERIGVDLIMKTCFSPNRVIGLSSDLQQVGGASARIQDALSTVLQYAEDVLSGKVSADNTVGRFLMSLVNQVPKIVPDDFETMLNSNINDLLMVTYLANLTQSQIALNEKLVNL
Summary of the method: as §1

[5] = target: EIF3H (UniProt O15372)
Sequence of EIF3H (O15372 whole entry): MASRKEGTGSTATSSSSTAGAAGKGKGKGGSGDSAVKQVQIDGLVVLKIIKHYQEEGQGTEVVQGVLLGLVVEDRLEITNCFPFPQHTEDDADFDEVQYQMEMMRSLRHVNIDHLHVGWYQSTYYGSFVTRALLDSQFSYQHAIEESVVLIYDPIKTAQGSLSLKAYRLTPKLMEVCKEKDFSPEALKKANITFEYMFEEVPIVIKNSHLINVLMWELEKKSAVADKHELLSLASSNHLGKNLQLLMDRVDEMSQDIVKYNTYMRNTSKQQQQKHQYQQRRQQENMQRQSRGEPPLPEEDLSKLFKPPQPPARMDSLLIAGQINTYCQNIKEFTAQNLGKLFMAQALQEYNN
Summary of the method: as §1

[6] = target: T3, FAM105A (UniProt Q9NUU6)
T3 sequence (whole entry): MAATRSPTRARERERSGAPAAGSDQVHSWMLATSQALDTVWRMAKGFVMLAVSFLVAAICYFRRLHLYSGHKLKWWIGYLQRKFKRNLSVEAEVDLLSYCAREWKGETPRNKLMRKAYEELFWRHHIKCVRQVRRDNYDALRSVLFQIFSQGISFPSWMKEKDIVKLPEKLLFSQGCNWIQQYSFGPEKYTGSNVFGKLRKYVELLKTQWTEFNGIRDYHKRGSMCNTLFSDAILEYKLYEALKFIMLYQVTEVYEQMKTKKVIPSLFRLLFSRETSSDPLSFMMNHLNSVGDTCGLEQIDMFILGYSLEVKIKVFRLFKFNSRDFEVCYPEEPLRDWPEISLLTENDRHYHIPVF
Summary of the method: as §1

[7] = target: OTUB1 (UniProt Q96FW1)
Sequence of OTUB1 (Q96FW1 whole entry): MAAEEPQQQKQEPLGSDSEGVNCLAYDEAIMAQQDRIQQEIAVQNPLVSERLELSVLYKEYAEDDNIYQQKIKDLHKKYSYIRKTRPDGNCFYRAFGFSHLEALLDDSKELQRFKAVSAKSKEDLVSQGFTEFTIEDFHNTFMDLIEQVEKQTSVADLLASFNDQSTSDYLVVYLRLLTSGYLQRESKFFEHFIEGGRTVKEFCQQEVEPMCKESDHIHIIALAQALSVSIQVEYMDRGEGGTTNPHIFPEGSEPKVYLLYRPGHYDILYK
Summary of the method: as §1

[8] = target: T4, OTUD4 (UniProt Q01804)
T4 sequence (whole entry): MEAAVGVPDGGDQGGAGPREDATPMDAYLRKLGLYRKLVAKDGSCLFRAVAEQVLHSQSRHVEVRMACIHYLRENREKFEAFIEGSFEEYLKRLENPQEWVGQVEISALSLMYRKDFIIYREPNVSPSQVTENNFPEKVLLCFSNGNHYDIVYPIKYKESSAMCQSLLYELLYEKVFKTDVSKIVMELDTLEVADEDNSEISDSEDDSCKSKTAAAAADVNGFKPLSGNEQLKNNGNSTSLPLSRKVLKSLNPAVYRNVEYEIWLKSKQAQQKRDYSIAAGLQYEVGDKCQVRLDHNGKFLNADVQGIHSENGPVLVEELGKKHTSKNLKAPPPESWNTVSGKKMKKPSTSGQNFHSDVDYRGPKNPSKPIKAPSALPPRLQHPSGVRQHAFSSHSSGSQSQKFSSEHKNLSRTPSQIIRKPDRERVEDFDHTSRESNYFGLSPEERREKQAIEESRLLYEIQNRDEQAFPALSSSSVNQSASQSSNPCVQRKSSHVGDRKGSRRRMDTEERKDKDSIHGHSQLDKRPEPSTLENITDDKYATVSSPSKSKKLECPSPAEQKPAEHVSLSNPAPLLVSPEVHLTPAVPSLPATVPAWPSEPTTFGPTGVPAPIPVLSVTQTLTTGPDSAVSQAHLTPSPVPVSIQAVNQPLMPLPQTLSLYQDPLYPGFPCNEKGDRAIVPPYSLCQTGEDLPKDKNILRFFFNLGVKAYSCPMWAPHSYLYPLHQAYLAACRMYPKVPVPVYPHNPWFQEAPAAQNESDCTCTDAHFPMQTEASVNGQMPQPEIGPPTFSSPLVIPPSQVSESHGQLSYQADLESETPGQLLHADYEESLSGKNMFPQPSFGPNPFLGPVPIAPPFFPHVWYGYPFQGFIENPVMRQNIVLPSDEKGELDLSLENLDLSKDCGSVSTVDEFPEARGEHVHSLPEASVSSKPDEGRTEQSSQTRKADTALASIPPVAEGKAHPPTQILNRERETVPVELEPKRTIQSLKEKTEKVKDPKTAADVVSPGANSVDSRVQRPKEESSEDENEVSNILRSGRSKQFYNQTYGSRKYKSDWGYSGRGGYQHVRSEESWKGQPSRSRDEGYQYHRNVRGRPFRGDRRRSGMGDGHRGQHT
Summary of the method: as §1

[9] = target: T5, OTUD5 (UniProt Q96G74)
T5 sequence (whole entry): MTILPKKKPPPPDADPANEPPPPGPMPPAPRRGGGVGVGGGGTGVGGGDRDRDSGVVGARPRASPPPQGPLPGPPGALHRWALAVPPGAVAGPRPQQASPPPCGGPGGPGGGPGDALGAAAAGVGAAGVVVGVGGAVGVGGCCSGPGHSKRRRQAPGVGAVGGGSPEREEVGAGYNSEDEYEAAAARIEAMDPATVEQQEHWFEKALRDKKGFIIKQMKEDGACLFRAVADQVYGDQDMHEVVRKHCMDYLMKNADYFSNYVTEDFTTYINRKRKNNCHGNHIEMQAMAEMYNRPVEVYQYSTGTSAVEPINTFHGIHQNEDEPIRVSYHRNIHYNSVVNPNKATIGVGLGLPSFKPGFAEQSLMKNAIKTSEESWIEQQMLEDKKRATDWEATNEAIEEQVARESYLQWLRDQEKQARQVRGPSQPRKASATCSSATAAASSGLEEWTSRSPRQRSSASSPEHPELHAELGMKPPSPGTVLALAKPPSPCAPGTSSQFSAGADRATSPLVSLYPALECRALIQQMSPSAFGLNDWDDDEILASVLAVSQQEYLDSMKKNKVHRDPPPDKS
Summary of the method: as §1

Measured: log2 ratio of Biotin-Ahx-Ub-VS probe labelling

O=C(CCl)N1CCC2(CCC(O)CC2)CC1
inactive: [1] -0.532 | [2] -0.833 | [3] -0.626 | [4] -0.321 | [5] 0.288 | [6] 0.217 | [7] -0.0501 | [8] -0.206 | [9] -0.29
